From PubChem BioAssay
POLK inh = inhibitors of human DNA polymerase kappa; Q9UBT6; purified Pol kappa, fluorescent DNA synthesis assay, 10 min; Potency, µM (top dose mostly 107 µM), for the others: top-dose activity, negative = inhibition, hits mostly inhibitors; 0.53% of 400,000 active; AID 588579; further: potency means the concentration at half of the fitted maximal effect; on the % scale 0 is the no-effect control and ±100 the full control effect
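Inhibition of 10 nM Pol kappa is measured by a fluorescent read-out at 0 and 10 min following addition of 50 nM substrate (final), with a 15-min room-temperature compound preincubation.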
Pol eta inh = inhibitors of human DNA polymerase eta; Q9Y253; 1.2% of 390,000 active; recombinant Pol eta, fluorescent DNA replication assay; Potency, µM (doses to about 114 µM), for inactives: at the highest dose activity change, negative = inhibition, most hits filed as inhibitors; further: potency means the concentration at half of the fitted maximal effect; on the % scale 0 is the no-effect control and ±100 the full control effect
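Pol eta at 10 nM preincubated with compounds 15 min at room temperature; reaction started with fluorescent substrate (50 nM final) and read kinetically at 0 and 10 min.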
Pol beta inh = inhibitors of human DNA polymerase beta; P06746; Pol beta primer extension/strand displacement, fluorescence kinetic; Potency, µM (series often up to 114 µM), inactives show at the top dose activity change, negative = inhibition, actives largely listed as inhibitors; 1.3% of 340,000 active; further: potency means the concentration at half of the fitted maximal effect; on the % scale 0 is the no-effect control and ±100 the full control effect
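Homogeneous kinetic assay of primer extension and strand displacement by 10 nM Pol beta, preincubated 15 min at room temperature with compound before 50 nM substrate (final) was added. Read at 0 and 10 min; four-parameter Hill fit.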
POLI inh = inhibitors of human DNA polymerase iota. 1% of 390,000 active. Potency, µM (highest dose often 115 µM), inactives show top-dose activity, negative = inhibition, actives largely listed as inhibitors. Pol iota fluorescent replication assay, 10 min. Q9UNA4; further: potency means the concentration at half of the fitted maximal effect
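Pol iota at 10 nM preincubated 15 min with compounds at room temperature; reaction started with fluorescent substrate, 50 nM final. Fluorescence read kinetically at 0 and 10 min; buffer-only wells as negative control.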
PI5P4K alpha inh = inhibitors of human PI5P4K alpha; P48426; PI5P4Kalpha enzyme, ADP-Glo luminescence, 60 min; active compounds read low; max response, %; 1.2% of 330,000 active; active means max response of -50% or lower; inconclusive means between -30% and -50%; inactive means -30% or higher; further: value at the top dose of about 77 µM; on the % scale 0 is the no-effect control and ±100 the full control effect
Target sequence (P48426 whole entry, looked up): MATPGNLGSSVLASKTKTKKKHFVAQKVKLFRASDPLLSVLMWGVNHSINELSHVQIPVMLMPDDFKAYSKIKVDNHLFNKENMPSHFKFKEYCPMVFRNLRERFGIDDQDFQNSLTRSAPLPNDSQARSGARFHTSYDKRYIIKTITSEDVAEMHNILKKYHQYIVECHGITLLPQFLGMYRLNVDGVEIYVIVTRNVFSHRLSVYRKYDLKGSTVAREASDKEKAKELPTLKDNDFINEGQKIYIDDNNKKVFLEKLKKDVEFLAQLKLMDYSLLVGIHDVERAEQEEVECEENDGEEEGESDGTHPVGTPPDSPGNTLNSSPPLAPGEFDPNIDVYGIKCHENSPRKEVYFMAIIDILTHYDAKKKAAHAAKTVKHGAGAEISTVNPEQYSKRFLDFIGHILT
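Human PI5P4Kalpha with substrate in 0.038 M HEPES pH 7.4, 0.28 mM EGTA, 0.1% CHAPS, 5% DMSO; reaction started with 5 microM ATP (final), 60 min at room temperature. ADP formed read by ADP-Glo luminescence.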
FEN1 inh = inhibitors of human flap endonuclease 1; 0.35% of 390,000 active; Potency, µM (top dose mostly 114 µM), without a hit: at the highest dose activity change, negative = inhibition, hits mostly inhibitors; P39748; Recombinant FEN1 flap cleavage, fluorescence, 15 min; further: potency means the concentration at half of the fitted maximal effect; on the % scale 0 is the no-effect control and ±100 the full control effect; nearly all actives have a fitted effect of over 65% in size
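FEN1 at 10 nM preincubated with compounds 15 min at room temperature, then flap DNA substrate added at 50 nM final. Signal read at 0 and 15 min; concentration-response fitted with four-parameter Hill equation.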
Active calls of the source: *; ? = inconclusive; . = not tested or not shown; [ ] = another dose, or the depositor's remark. Sampled rows, rich in hits. Any-hit rate of the full collection: about 2.8%. Unless noted, the call rests on the fitted dose curve; in most records, active means well fitted curve in the direction sought with a large enough effect; inconclusive means small, poorly fitted or top-dose-only effect, or another doubt; inactive means no such curve, though single readings can be large; an effect the other way counts as inactive or inconclusive.

SMILES	POLK inh	Pol eta inh	Pol beta inh	POLI inh	PI5P4K alpha inh	FEN1 inh
O=C(N/N=C/c1ccoc1)c1cc(Br)ccc1O	?	?	20µM*	89.1µM*	?	-4.9%
Cc1ccc(S(=O)(=O)SCCCSS(=O)(=O)c2ccc(C)cc2)cc1	-8.7%	-11.9%	.	3.8%	-72.8*	3.8%
COc1ccc(C(=O)c2ccccc2)c(O)c1O	10µM*	.	.	.	.	.
COc1ccc(CNc2cccnc2Cl)cc1	.	.	.	.	-1.7	.
CCOC(=O)c1sc(N2C(=O)C(O)=C(C(=O)c3ccco3)C2c2ccc([N+](=O)[O-])cc2)nc1C (centres undefined)	-4.4%	?	.	2.3%	-80.4*	0.7%
C[C@H](NC(=O)/C(C#N)=C/c1ccc(O)c(O)c1)c1ccccc1	?	22.4µM*	5.5%[57.1 µM]	?	.	.
Cn1c(=O)n(-c2ccc(F)c(Cl)c2)c(=O)c2sc3ccccc3c21	-16.5%	-4.5%	2.4%	15.8%	.	19.4%
NC(=O)c1cc[n+](CC2=C(C(=O)O)N3C(=O)[C@@H](NC(=O)[C@H](c4ccccc4)S(=O)(=O)[O-])[C@@H]3SC2)cc1	4.23µM*	.	.	.	.	.
CCOc1cccc(C(=O)c2ccc(O)c(O)c2O)c1	4.47µM*	.	.	.	.	.
Cc1sc2nc(SCc3ccc(C(=O)O)cc3)n(Cc3ccco3)c(=O)c2c1C	-5.2%	79.4µM*	?	?	-0.2	0.7%
Cc1cc(C)c2nc(-c3ccccn3)cc(C(=O)NCc3ccco3)c2c1	?	?	39.8µM*	?	?	0.4%
Cc1cc(-c2ccccc2)nc2cc(C(=O)NCc3ccco3)nn12	?	44.7µM*	?	?	-27.3	-15.9%
O=c1[nH]c(CN2CCc3ccccc32)nc2scc(-c3cccs3)c12	-19.2%	-4.1%	39.8µM*	-7.7%	-11.2	-17.6%
CC(C)c1ccc(CN2C(=O)NC3(CCCCCC3)C2=O)cc1	-7.9%	-27.7%	5.6%	79.9%	-3.0	9.5%
O=C(NC(=S)NCCC1=CCCCC1)c1ccccc1Br	-6.7%	?	-13.0%	-7.1%	-53.8*	-28.0%
CC(C)(C)C1CCc2c(sc3nc(-c4cc5cc(Cl)ccc5oc4=O)[nH]c(=O)c23)C1 (centres undefined)	0.2%	2.0%	1.3%	?	.	3.2%
Nc1ccc(C(=O)Nc2ccc3nc(-c4cccnc4)[nH]c3c2)cc1	?	-14.6%	39.8µM*	-14.9%	9.0	-24.2%
CC(C)(C)c1ccc(C(=O)Nc2onc3c2CCCC3)cc1	4.4%	-22.3%	27.8%	2.9%	.	-18.7%
COc1cc2nc(Cl)nc(NC3CCN(Cc4ccccc4)CC3)c2cc1OC	-0.5%	.	.	10.9%	.	-10.1%
O=C1c2ccccc2-c2cccnc21	0.7%[60.1 µM]	-2.3%	10.6%	-2.6%	-6.5	-22.1%
C[C@@H]1[C@H](c2ccccc2)OCCS(=O)(=O)N1Cc1cccc(Cl)c1	7.1%	.	.	16.4%	.	-2.7%
Cc1sc2ccccc2[n+]1CCC[n+]1c(C)sc2ccccc21	-18.9%	.	.	?	.	-26.9%
Cc1ccc(S(=O)(=O)NC(=O)c2ccc(-c3ccc(-c4ccccc4)cc3)o2)c(C)c1	.	.	56.2µM*	.	.	.
Cc1ccc(C(=O)O)cc1NC(=O)c1nsc2ccccc12	-30.6%	.	79.4µM*	?	.	-9.0%
COC(=O)c1cccc(Oc2cccc(Cl)n2)c1	0.6%	-4.7%	-5.8%	-1.2%	0.8	-11.9%
SMILES	POLK inh	Pol eta inh	Pol beta inh	POLI inh	PI5P4K alpha inh	FEN1 inh
CCCC(=O)Nc1nc(-c2ccc(Cl)s2)cs1	-1.7%	3.3%	24.3%	15.2%	9.9	18.5%
Cc1cc(C)c2nc(-c3ccccn3)cc(C(=O)Nn3cnnc3)c2c1	-14.4%	-20.8%	15.2%	83.8%	-24.5	8.8%
COc1cccc2sc(Nc3nc(-c4cc5ccccc5oc4=O)cs3)nc12	?	?	35.5µM*	?	?	?
CNC(=O)c1ccc2nc(-c3ccco3)c(-c3ccco3)nc2c1	8.91µM*	.	.	8.91µM*	.	6.31µM*
Cn1c(=O)n(Cc2ccccc2Cl)c2ccccc21	2.8%	1.5%	-14.8%	39.7%	-19.3	-8.3%
CN(Cc1ccccc1)c1nc2c(S(=O)(=O)c3ccccc3)nnn2c2ccsc12	-1.2%	-8.5%	1.3%	17.7%	.	13.8%
N#CC1=C(N)SC(N)=C(C#N)C1c1ccc([N+](=O)[O-])cc1	-5.8%	-2.0%	1.1%	?	-83.7*	1.8%
Fc1cccc(F)c1/C=C/c1ccc2ccccc2n1	-12.0%	-20.0%	16.8%[57.1 µM]	-0.8%	11.0	-20.0%
O=C1CCNc2ccc(-c3ccccc3)cc21	1.3%	-12.6%	7.7%	13.8%	-1.2	-1.4%
CN(C)S(=O)(=O)N(CC(=O)N(Cc1ccccc1)Cc1ccccc1)c1ccccc1	?	?	22.4µM*	?	.	-3.6%
CC(C)(C)N/N=C/c1cc(Cl)cc([N+](=O)[O-])c1O	-8.6%	?	35.5µM*	-1.4%	-28.4	-9.2%
CCOc1ccc(NS(=O)(=O)c2ccc(C(=O)N(C)C)s2)cc1	-13.4%[60.1 µM]	3.2%	-2.2%	-8.2%	.	19.7%
O=[N+]([O-])c1c(NCCCO)cc(Sc2nc3ccccc3s2)c2nonc12	?	-16.6%	-25.8%	?	.	39.8µM*
CCN(CC)c1ccc(C(=O)O)cc1	-5.9%	-2.9%	-2.7%	-6.1%	6.9	14.5%
COc1ccc(C)cc1NC(=O)c1ccc2c(c1)C(=O)N(Cc1ccncc1)C2=O	-14.0%	-0.6%	.	18.6%	-6.6	18.3%
